These results are taken from ChEMBL document CHEMBL3988442, “University of Dundee, Small-Polar-MMV Screening Library” (2021).

What all share (set-up): scale not given: direction of the effect not stated beside the values
The target of test [1] is Protein translocase subunit SecA (Escherichia coli (strain K12)) (UniProt P10408). Nature of the test: Assay to Identify E. coli SecA ATPase Inhibitors. It is filed as functional. Conditions: 30 µM.
The target in test [2] is T1, Ubiquitin-activating enzyme e1, putative (Leishmania donovani (strain BPK282A1)) (UniProt E9BSI1).
T1 sequence (whole entry): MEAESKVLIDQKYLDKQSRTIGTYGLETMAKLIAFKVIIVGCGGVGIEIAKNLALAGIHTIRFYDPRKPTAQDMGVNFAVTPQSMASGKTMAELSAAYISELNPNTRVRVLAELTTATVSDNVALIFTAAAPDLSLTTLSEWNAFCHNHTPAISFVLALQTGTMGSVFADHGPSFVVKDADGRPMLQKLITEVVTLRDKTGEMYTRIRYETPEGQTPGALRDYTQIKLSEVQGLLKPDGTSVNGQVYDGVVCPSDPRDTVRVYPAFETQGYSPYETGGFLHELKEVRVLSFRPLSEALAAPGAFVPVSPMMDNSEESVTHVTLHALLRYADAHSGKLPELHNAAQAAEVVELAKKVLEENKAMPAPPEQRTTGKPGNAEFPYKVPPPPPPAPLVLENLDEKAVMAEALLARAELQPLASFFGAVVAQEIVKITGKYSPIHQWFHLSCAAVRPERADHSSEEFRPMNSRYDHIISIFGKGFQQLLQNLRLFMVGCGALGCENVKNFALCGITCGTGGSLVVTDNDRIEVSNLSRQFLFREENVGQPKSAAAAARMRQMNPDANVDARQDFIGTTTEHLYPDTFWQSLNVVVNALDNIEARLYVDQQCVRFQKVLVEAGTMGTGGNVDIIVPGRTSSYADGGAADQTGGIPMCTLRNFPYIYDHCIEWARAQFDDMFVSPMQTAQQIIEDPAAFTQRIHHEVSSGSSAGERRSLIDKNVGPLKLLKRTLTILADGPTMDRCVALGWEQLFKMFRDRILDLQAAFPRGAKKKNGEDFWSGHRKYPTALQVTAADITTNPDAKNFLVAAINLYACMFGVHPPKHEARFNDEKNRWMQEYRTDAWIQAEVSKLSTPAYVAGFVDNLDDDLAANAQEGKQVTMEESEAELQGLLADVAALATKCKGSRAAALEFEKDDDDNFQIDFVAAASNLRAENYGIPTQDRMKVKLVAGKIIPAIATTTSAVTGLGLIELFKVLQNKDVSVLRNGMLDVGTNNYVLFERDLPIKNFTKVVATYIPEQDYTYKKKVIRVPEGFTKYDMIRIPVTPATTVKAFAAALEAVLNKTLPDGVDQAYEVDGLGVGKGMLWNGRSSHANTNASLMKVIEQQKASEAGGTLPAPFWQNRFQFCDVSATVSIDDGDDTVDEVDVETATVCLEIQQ
Nature of the test: Leishmania donovani Ubiquitin Activating Enzyme (LdE1). It is filed as functional. To be noted: 30 µM.

The target in test [3] is AMP-activated protein kinase, AMPK (Homo sapiens) (UniProt P54646+O43741+P54619+Q9UGJ0+Q9Y478+Q13131+Q9UGI9). Nature of the test: AMP-dependent Kinase enzyme assay. An in vitro enzyme assay that detects ADP turnover that is directly proportional to AMPK activity. This uses naive AMPK that is activated during the assay with MK-8722. It is filed as functional. To be noted: 30 µM.

The target of test [4] is Sialic acid-binding Ig-like lectin 9 (Homo sapiens) (UniProt Q9Y336). The experiment in a line: Hs-Siglec9 ALPHAscreen SOP 20170721. To be noted: 10 µM. For orientation: Bead proximity is the source of the signal in Alpha formats.
In the next test the test system is Trypanosoma cruzi. The experiment in a line: Trypanosoma cruzi phosphomannomutase and mannose-1-phosphate guanylyltransferase assay. It is filed as functional. Conditions: 10 µM.
Test [5] concerns the target T2, Arginase-2, mitochondrial (Homo sapiens) (UniProt P78540).
T2 sequence (whole entry): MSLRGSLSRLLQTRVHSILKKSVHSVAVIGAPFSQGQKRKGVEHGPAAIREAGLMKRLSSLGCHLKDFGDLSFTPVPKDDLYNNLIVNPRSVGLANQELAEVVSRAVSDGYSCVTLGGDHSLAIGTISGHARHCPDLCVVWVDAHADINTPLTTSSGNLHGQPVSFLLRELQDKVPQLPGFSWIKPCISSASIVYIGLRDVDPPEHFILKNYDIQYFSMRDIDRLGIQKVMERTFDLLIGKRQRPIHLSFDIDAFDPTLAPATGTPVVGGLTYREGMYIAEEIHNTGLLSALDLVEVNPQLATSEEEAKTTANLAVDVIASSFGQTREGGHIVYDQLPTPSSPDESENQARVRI
The experiment in a line: in vitro enzyme assay to detect the production of urea directly proportional to the activity of Arginase II. Note: in the data most compounds retested in dose-response had high values. Conditions: 33.3 µM. It is filed as functional.

The target in test [6] is T3, Proteasome subunit beta (Trypanosoma cruzi) (UniProt O96673).
T3 sequence (whole entry): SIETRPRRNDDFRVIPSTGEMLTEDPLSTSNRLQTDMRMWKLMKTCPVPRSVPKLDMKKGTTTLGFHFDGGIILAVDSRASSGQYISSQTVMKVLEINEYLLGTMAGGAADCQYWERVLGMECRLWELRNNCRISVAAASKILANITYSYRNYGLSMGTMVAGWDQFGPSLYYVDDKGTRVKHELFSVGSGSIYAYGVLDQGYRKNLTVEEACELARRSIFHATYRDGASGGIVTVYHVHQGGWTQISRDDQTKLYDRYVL
Nature of the test: Trypanosoma cruzi proteasome chymotrypsin-like activity (TcProtChymo) assay. Note: in the data most compounds retested in dose-response had high values. Conditions: 9.37 µM. It is filed as functional.

For another test, the species on record is Homo sapiens. The experiment in a line: To identify inhibition of the IFN signalling (Jak-Stat) pathway via expression of an eGFP reporter gene under the control of an IFN-stimulated response element (ISRE) containing MxA promoter. It is filed as functional. To be noted: 30 µM. Background: A reporter such as luciferase makes a cellular process visible.
The target of test [7] is T4, Tyrosyl-tRNA synthetase, putative (Trypanosoma cruzi (strain CL Brener)) (UniProt Q4DSP6).
T4 sequence (whole entry): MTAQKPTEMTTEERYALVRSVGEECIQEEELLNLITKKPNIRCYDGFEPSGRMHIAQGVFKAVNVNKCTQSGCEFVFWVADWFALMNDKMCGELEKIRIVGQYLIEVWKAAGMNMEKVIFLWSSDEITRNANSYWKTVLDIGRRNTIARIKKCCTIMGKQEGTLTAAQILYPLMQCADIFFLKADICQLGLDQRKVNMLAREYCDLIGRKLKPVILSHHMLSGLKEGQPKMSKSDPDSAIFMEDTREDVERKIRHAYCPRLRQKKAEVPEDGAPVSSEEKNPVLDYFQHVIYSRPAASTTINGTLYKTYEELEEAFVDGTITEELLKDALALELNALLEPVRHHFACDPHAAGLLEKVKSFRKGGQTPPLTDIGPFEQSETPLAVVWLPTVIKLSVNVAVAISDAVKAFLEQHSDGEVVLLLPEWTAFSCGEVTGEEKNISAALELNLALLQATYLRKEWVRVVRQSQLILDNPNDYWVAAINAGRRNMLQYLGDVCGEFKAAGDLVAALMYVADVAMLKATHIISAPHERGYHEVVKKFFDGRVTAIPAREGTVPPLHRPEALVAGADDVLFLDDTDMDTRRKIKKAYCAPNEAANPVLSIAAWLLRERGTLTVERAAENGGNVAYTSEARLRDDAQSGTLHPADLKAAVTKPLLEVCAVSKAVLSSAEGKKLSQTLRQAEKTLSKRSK
Nature of the test: Trypanosoma cruzi tyrosyl tRNA synthetase (TcYRS) _High Tyrosine SOP. Note: in the data most compounds retested in dose-response had high values. It is filed as functional. To be noted: 30 µM.

For test [8], the target named is T4, Tyrosyl-tRNA synthetase, putative (Trypanosoma cruzi (strain CL Brener)). Nature of the test: Trypanosoma cruzi tyrosyl tRNA synthetase (TcYRS) SOP. It is filed as functional. Conditions: 30 µM.
Test [9] deals with Chromo domain-containing protein 1 (Saccharomyces cerevisiae (strain ATCC 204508 / S288c) (Baker's yeast)) (UniProt P32657). The experiment in a line: ScCHD-1 Enzyme Inhibition Assay. Note: in the data most compounds retested in dose-response had high values. It is filed as functional. Conditions: 30 µM.

For some assays here: Potency and affinity values are given separately.

Chain of Sialic acid-binding Ig-like lectin 9 (Homo sapiens) (Q9Y336 whole entry): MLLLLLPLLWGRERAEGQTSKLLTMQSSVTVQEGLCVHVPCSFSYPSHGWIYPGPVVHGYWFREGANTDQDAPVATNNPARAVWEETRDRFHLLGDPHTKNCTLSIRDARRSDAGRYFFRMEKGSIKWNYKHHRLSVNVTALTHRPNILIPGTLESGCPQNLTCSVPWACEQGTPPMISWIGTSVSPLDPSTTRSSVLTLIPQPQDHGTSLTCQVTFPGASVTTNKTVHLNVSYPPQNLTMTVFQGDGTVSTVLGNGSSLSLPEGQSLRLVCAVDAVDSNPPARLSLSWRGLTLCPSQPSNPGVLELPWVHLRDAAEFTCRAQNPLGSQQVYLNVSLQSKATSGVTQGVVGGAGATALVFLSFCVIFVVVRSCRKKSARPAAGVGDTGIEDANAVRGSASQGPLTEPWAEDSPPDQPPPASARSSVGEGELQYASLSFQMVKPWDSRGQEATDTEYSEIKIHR
Chain of Chromo domain-containing protein 1 (Saccharomyces cerevisiae (strain ATCC 204508 / S288c) (Baker's yeast)) (P32657 whole entry, the tested form may be a part): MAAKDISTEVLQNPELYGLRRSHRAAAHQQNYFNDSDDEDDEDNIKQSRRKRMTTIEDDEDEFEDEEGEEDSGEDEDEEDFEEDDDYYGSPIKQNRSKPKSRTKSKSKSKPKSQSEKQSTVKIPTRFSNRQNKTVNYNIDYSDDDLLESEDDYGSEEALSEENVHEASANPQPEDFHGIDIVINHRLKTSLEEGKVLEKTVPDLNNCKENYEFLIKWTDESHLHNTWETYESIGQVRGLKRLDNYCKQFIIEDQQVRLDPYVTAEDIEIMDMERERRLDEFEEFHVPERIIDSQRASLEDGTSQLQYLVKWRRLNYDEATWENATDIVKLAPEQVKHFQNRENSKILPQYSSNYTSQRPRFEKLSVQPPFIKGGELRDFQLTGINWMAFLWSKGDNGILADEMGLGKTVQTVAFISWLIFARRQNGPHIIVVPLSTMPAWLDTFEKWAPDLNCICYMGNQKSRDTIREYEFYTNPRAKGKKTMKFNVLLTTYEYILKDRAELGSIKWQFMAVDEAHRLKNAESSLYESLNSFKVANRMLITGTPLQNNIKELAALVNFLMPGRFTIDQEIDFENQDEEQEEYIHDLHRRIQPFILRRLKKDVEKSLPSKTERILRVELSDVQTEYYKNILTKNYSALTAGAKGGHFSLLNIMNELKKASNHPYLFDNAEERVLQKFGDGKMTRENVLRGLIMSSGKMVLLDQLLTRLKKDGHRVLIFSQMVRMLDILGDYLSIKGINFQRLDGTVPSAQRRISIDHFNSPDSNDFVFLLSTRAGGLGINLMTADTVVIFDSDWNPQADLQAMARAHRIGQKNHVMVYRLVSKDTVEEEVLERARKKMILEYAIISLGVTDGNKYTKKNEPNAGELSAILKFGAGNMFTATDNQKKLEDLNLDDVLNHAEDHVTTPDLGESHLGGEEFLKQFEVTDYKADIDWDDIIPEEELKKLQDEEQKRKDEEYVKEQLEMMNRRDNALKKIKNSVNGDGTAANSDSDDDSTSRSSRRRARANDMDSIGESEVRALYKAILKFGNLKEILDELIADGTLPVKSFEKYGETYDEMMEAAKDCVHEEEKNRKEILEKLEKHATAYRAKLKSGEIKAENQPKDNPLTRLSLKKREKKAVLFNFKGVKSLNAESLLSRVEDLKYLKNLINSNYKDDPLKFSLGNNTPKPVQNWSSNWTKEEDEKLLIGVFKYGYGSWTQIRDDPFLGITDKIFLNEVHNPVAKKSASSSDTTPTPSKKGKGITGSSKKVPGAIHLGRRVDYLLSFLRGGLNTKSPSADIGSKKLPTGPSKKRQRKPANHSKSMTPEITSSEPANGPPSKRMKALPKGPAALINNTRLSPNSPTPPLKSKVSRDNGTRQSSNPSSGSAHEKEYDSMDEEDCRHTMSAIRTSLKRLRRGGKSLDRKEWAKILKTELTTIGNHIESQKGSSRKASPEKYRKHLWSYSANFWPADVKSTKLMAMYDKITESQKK
Chain of Protein translocase subunit SecA (Escherichia coli (strain K12)) (P10408 whole entry): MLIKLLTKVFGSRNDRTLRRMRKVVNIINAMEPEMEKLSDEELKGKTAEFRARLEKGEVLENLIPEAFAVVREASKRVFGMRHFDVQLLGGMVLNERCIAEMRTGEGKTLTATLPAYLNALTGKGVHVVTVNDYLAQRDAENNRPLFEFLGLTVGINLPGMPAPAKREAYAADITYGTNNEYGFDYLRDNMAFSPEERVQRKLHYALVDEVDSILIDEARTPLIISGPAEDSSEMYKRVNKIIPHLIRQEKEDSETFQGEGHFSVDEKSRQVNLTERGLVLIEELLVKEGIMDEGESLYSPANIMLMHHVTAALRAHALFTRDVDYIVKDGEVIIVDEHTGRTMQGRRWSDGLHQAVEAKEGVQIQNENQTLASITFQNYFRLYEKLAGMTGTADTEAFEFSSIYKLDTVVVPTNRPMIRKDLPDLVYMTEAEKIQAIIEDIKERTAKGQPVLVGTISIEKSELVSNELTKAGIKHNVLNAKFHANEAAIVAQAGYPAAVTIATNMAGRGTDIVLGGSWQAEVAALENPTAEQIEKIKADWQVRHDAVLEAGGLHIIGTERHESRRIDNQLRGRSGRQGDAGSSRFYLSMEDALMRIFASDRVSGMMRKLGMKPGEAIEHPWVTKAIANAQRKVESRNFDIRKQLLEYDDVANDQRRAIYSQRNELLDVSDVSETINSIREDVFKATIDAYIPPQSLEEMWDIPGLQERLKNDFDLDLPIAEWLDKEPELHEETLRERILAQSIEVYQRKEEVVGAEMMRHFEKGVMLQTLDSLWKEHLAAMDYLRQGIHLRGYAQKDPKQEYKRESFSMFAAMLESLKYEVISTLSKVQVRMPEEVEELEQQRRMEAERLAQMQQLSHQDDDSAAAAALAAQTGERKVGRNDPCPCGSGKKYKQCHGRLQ

For `CC(NC(=O)N(C)Cc1ccsc1)c1ccc2c(c1)OCO2` (stereo not given), the Percent Effect in test [1] is -2.79%; in test [2], 10.5%; in [3] it was 5%; in test [4], 4.83%; with Trypanosoma cruzi it was 9.59%; in test [5] it was -4.21%. The Percent Effect was 11% in [6]; 1.31% in the test listed under Homo sapiens; 4.41% in [7]; 19.5% in test [8]; -8.55% in [9].

`COCCCC1(CO)CCCN(CCS(C)(=O)=O)C1` (stereo not given): the Percent Effect in test [1] is -1.54%; in test [2], 0%; in [3], 3.61%; in [4], -1.71%; with Trypanosoma cruzi it was 0%; in test [5] it was 1.36%. Further, the Percent Effect is 2.13% in test [6]; -0.331% in the test listed under Homo sapiens; 2.15% in test [7]; 5% in test [8]; 2.4% in test [9].

Turning to `COCCN1CCC(NCc2ccc(C#N)cc2)C1` (stereo not given), the Percent Effect in test [1] was -8.38%; in test [2], 0%; in test [3], -5.29%; in [4], 8.39%; in the test with Trypanosoma cruzi, 9.55%; in test [5], 4.98%. Further, the Percent Effect was 1.86% in test [6]; 2.29% in the test filed under Homo sapiens; 8.74% in test [7]; 21.9% in test [8]; -10.6% in test [9].

In the case of `O=C(Cc1cccs1)N1C[C@@H]2COC[C@]2(COc2cccnc2)C1`, the Percent Effect is -2.91% in test [1]; 8.11% in test [2]; -0.523% in [3]; -5.15% in [4]; 7.62% in the test with Trypanosoma cruzi; -1.25% in [5]. Further, the Percent Effect in [6] was 8.2%; in the test listed under Homo sapiens, -12.3%; in test [7] it was 7.92%; in test [8], 11%; in test [9], -1.81%.

On to `CN(c1ccc(C(C)(C)C)cc1)S(=O)(=O)c1cc(C(=O)O)cs1`, for which the Percent Effect in test [1] was -2.58%; in test [2] it was -2.7%; in test [3] it was -8.07%; in test [4] it was 8.29%; with Trypanosoma cruzi it was -3.11%; in [5], 2.4%. Also, the Percent Effect in test [6] was -1.08%; in the test listed under Homo sapiens, -8.15%; in test [7], -1.48%; in test [8] it was 1.24%; in test [9], 1.18%.

Take `O=C(N1CCOCC1)[C@@]12CCO[C@@H]1CCN(Cc1ccccc1F)C2`: the Percent Effect in [1] was -0.952%; in test [2], -4%; in test [3] it was -2.07%; in [4], 6.8%; in the test with Trypanosoma cruzi it was -6.88%; in test [5] it was 29.8%. Further, the Percent Effect in test [6] is 12.2%; in the test listed under Homo sapiens, 0.338%; in test [7], 1.06%; in test [8] it was -2.56%; in [9], -3.56%.

Regarding `Cc1ccc(CC(=O)NCCCNS(C)(=O)=O)cc1`, the Percent Effect in [1] was -0.957%; in [2], 13.9%; in test [3], 3.16%; in [4], 0.198%; in the test on Trypanosoma cruzi, -2.56%; in test [5] it was -1.94%. The Percent Effect was 14.8% in [6]; -1.21% in the test listed under Homo sapiens; 6.25% in [7]; 15.2% in [8]; -16.2% in [9].

As to `Cn1cc(C2CCCN2Cc2csc(C(C)(C)C)n2)cn1` (stereo not given), the Percent Effect in test [1] was -8.01%; in test [2], 12.7%; in test [3], -5.07%; in test [4], 14.2%; in the test on Trypanosoma cruzi, 6.33%; in test [5], -5.32%. The Percent Effect was 4.01% in test [6]; -16.1% in the test listed under Homo sapiens; 8.37% in test [7]; 16.5% in test [8]; -9.19% in [9].

Regarding `O=C1NCCN1C1CCN(CCc2cccs2)CC1`, the Percent Effect is -7% in [1]; 18.2% in [2]; -1.15% in test [3]; -8.84% in test [4]; 5.78% in the test on Trypanosoma cruzi; -3.16% in [5]. Further, the Percent Effect was 17.5% in [6]; 2.25% in the test filed under Homo sapiens; 5.71% in [7]; 23.5% in test [8]; -17.6% in [9].

For `O=C(Cc1ccccn1)N1CCN(C(=O)c2cccc3[nH]ncc23)CC1`, the Percent Effect in test [1] is -1.44%; in [2], 3.8%; in test [3], 15.9%; in test [4], -3.99%; with Trypanosoma cruzi it was -0.103%; in [5] it was 2.8%. Besides, the Percent Effect in test [6] was 5.15%; in the test filed under Homo sapiens it was 4.63%; in test [7], 5.21%; in test [8], 5.06%; in test [9], -0.724%.
